Nrf2 activator: activators of Nrf2 (ARE) signaling | AREc32 ARE-luciferase reporter (MCF7-derived line), luminescence, 24 h | 0.31% of 410,000 active | Potency, µM (highest dose often 46.1 µM), inactives show at the top dose activation, actives largely listed as activators | AID 624171; note: potency is the fitted concentration of half-maximal effect; % of control where 0% means no effect; nearly all actives have a fitted effect of over 65% in size
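For detection, Steady-Glo was added and plates sat 30 min at RT; before that, AREc32_Fluc cells grown overnight in OPTI-MEM/5% FBS had been treated with 23 nL compound for 24 hr at 37 deg C.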
LDHA block: LDHA (human) enzyme inhibition | P00338 | purified LDHA, NADH/diaphorase-resazurin fluorescence; hits give low values | activity change, % (values are at about 110 or 230 µM) | 0.15% of 480,000 active; in the data active = activity change below about -30%; inconclusive = mostly about -25% to -30%;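 note: plate controls were DMSO wells for no effect and wells without enzyme for full effect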
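Human LDH5 at 2 nM final in Tris HCl pH 7.4 with 0.06 mM NADH and 0.2 mM pyruvate, reacted 5 minutes at room temperature. Remaining NADH coupled via diaphorase/resazurin; resorufin fluorescence read at 0 and 20 minutes, normalized to enzyme-free and DMSO wells.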
12-LOX inh: blocks human arachidonate 12S-lipoxygenase; purified 12hLO, xylenol orange hydroperoxide absorbance; 1.1% of 580,000 active; Potency, µM (series often up to 108 µM), inactives show at the highest dose activity change, negative = inhibition, most hits filed as inhibitors; P18054; note: potency is the fitted concentration of half-maximal effect; % is set by controls: 0 for no effect and ±100 for the full control effect
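Purified human 12hLO (150 nM final) in 25 mM Hepes, 0.01% Triton X-100, pH 7.0 was preincubated 15 min at room temperature with compound. Then 40 uM arachidonic acid was added, 30 min. Hydroperoxide was read by Fe-XO absorbance ratio 573/405 nm.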
ERG-DNA inh: ERG Ets/DNA interaction inhibition; P11308; fluorescence polarization, His-ERG Ets domain / labelled DNA; Potency, µM (highest dose often 76.9 µM), for the others: top-dose FP activity, negative = inhibition, usual class: inhibitors; 0.028% of 370,000 active; AID 624246; active = well fitted inhibition curve with a large enough effect in the polarisation, with a control signal flat; inconclusive = small, poorly fitted or top-dose-only effect, or effect the other way, or a change in a side signal; inactive = no such curve, though single readings can be large or run the other way; the % refers to the polarisation;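 note: polarization taken with two DNA probes labelled with fluorescein and Texas red; potency is the fitted concentration of half-maximal effect; % of control where 0% means no effect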
Target sequence (P11308 whole entry, looked up, the tested form may be a part): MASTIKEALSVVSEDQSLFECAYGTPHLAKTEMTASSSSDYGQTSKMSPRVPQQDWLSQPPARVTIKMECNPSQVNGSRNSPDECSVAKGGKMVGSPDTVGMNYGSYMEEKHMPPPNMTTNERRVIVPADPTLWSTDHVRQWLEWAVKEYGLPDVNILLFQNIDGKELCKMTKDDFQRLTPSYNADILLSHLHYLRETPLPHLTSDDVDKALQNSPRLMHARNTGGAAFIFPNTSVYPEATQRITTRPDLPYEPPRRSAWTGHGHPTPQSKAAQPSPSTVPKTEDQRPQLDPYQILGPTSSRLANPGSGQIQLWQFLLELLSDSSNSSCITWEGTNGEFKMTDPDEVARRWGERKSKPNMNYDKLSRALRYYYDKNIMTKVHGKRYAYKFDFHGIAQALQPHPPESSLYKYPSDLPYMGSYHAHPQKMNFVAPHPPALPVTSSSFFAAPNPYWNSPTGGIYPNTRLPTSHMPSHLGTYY
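His-tagged ERG Ets domain (1 uM in the protein solution; 300mM KCl, 50mM Tris-HCl, 1mM EDTA, 1mM DTT, pH 7.5) received compound, then a probe mix of 5 nM fluorescein-DNA and 100nM Texas-615-DNA. Fluorescence polarization was read for both dyes.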
A549 tox: kills or reduces viability of A549 cells in Nrf2 counter-screen; A549 ARE-Fluc cells, CellTiter-Fluor viability, 18-24 h; Potency, µM (doses to about 46 µM), for the others: at the top dose activity change, negative = cytotoxicity, hits mostly inhibitors; AID 504648; 0.16% of 390,000 active; note: potency is the fitted concentration of half-maximal effect; % is set by controls: 0 for no effect and ±100 for the full control effect
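A549 ARE_Fluc cells in 5% FBS OPTI-MEM were exposed to compounds in concentration-response for 18-24 h at 37 deg C. Viability was read by CellTiter-Fluor fluorescence (Ex 405/Em 525) after 30 min, before the luciferase read.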
Nrf2 inh: blocks Nrf2 signaling; A549 ARE-Fluc reporter, luciferase luminescence, 18-24 h; Potency, µM (highest dose often 46 µM), for the others: at the highest dose activity change, negative = inhibition, actives largely listed as inhibitors; 2.1% of 360,000 active; AID 504444; note: potency is the fitted concentration of half-maximal effect; % is set by controls: 0 for no effect and ±100 for the full control effect; nearly all actives have a fitted effect of over 60% in size
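Nrf2 function is reported as luminescence of an ARE-controlled luciferase in A549 cells. Compounds were tested at several concentrations, and a CellTiter-Fluor read on the same wells flagged cytotoxicity.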
The depositor's hits bear a star; u = inconclusive; x = no result given; ! = a repeat was not active. Rows were chosen to be rich in hits. Some 2.7% of all compounds tested hit in one or more screens of this group. Unless noted, calls come from the whole dose curve; as a rule, active = well fitted curve in the direction sought with a large enough effect; inconclusive = small, poorly fitted or top-dose-only effect, or another doubt; inactive = no such curve, though single readings can be large; an effect the other way counts as inactive or inconclusive.

SMILES	Nrf2 activator	LDHA block	12-LOX inh	ERG-DNA inh	A549 tox	Nrf2 inh
Cc1nc2cc(N3CCCCC3)c(NC(=O)c3cccnc3)cc2c(=O)n1Cc1ccccc1	0%	-3	-12%	-5%	-4%	-14%
O=C1C=C(N2CCCCC2)c2ccccc2C1=O	-3%	29	265%	5%	18µM*	9.2µM*
O=S(=O)(Nc1ccc(Cl)nn1)c1ccccc1	0%	-5	-10%	-1%	-1%	-4%
O=C(N/N=C/C(Br)=C/c1ccccc1)c1ccc([N+](=O)[O-])cc1	8.9µM*	u	76%	12%	-2%	1%
CCOC(=O)c1cc(C)n(Cc2cccc(OC)c2OC)c1C	0%	8	-18%	-14%	-23%	23µM*
O=C1CC(c2noc(-c3ccc(F)cc3)n2)CN1c1ccc(F)c(Cl)c1 (stereo not given)	x	x	19%	x	x	x
Cc1cc(C)n2nc(N(Cc3cccc(C#N)c3)S(=O)(=O)c3ccccc3)nc2n1	x	6	u	x	x	x
Cc1ccc(NC(=O)C2=C(c3ccccc3)NC(=S)NC2c2ccc(Br)cc2)cc1 (stereo not given)	x	-3	32µM*	x	x	x
Cc1ccc(CNc2nc(NCC3CC3)nc3ccsc23)c(C)c1	0%	-2	u	x	x	x
Cc1cc(C)cc(NS(=O)(=O)c2ccc3c(c2)NC(=O)C(C)S3)c1 (stereo not given)	0%	0	-9%	3%	6%	u
NC(=O)CC(NC(=O)Cc1ccc(Br)cc1)c1ccc(NC2CCCCCC2)c([N+](=O)[O-])c1 (stereo not given)	-1%	-5	3%	5%	u	23µM*
CCS(=O)(=O)c1ncc(Cl)c(C(=O)N2CCN(c3ccc(OC)cc3)CC2)n1	-6%	5	-7%	4%	u	21µM*
O=C(CNc1cccc(S(=O)(=O)N2CCCC2)c1)Nc1ccc(F)c(F)c1	1%	1	-9%	8%	-28%	26µM*
CCOc1nc2ccccc2nc1C(C#N)C(=O)NCc1ccccc1 (stereo not given)	x	-10	-14%	x	x	x
Cn1c(CCN2CCN(c3ccccn3)CC2)nc2cc(NC(=O)COc3ccccc3)ccc21	6%	0	-7%	7%	-4%	23µM*
Cc1ccn2c(Nc3ccc4c(c3)OCCO4)c(-c3ccc(Cl)s3)nc2c1	4%	2	u	-4%	1%	1%
NNc1ccc2c(C(F)(F)F)cc(C(F)(F)F)nc2n1	0%	8	0%	-2%	-10%	u
FC(F)(F)c1ccccc1-c1cncnc1NCc1cccnc1	x	x	-28%	x	x	x
COc1ccc(N(CC(=O)Nc2cc(C)ccc2C)S(=O)(=O)c2c(C)noc2C)cc1	-1%	-5	34%	-1%	-6%	u
N#C/C(=C\c1ccccc1C(F)(F)F)C(=O)Nc1ccccc1	3%	0	-1%	-8%	-1%	-12%
CCC(C)Sc1cc(-c2nc3ccc(Cl)cn3c2NC2CCCCC2)ccc1OC (stereo not given)	0%	5	40µM*!	5%	-16%	u
O=C(c1coc(=O)c(Br)c1)N1CCCc2ccccc21	8%	16	7.1µM*	19%	-1%	u
Cc1nc(C)c(-c2csc(Nc3ccccc3C)n2)s1	x	2	u	x	x	x
C=CCNC(=S)NNC(N)=S	x	11	8.9µM*	x	x	x
Cc1cc(OCC(=O)N2CCc3ccccc3C2)c2c(-c3ccccc3)cc(=O)oc2c1	2%	3	-5%	6%	-19%	16µM*
CCOC(=O)C(C(C)=O)c1c(Br)c(O)c(O)c2c(C(=O)c3ccc(C)cc3)coc12 (stereo not given)	23%	24	u	-1%	8.2µM*	7.3µM*
Cc1ccc(S(=O)(=O)N(C)c2ccc(C(=O)N3CCCCC3)cc2)cc1	0%	0	-1%	-1%	-13%	u
COc1ccccc1C(=O)Nc1ccccn1	11µM*	-9	8%	4%	11%	x

Bioassay records as filed in PubChem BioAssay.
